Results published in PubChem BioAssay (NCATS).
Where “and” joins values, the source holds several entries; their conditions need not be identical. Equal values may be shown once. Records with an inconclusive call do not appear. Calls of active or inactive are those of the source. Unless noted, calls follow the shape of the dose curve; as a rule, active = well fitted curve in the direction sought with a large enough effect; inconclusive = small, poorly fitted or top-dose-only effect, or another doubt; inactive = no such curve, though single readings can be large; an effect the other way counts as inactive or inconclusive.

What was measured:
[1] = biological target: Cellular tumor antigen p53 (Homo sapiens) (UniProt P04637); test: Primary qHTS for small molecule compounds that upregulate eGFP-tagged delta133p53alpha (in N-terminal) cells. (AID 2060322); conditions: NCI-H358 eGFP-delta133p53alpha fluorescence, 24 h; activation: hits give high values; also: nearly all actives have a fitted effect of over 75% in size; also: potency is read from the fitted curve at half-maximal effect;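 as to activation: cells pre-induced with doxycycline then dosed without doxycycline; series mostly up to about 56 µM; 0% = DMSO vehicle and 100% = reference activator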
Sequence of Cellular tumor antigen p53 (Homo sapiens) (P04637 whole entry, looked up): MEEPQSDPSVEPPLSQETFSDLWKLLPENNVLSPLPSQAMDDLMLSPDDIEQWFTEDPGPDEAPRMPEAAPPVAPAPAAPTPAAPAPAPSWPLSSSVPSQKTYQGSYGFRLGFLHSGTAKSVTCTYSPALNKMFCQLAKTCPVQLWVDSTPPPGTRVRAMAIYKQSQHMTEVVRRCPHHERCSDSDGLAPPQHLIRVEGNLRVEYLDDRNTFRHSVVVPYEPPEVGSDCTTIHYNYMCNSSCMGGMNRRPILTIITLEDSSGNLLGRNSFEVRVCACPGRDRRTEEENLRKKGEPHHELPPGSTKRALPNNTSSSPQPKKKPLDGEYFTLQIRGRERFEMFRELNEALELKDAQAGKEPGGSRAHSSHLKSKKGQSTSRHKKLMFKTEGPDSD
Procedure, shortened: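 NCI-H358 cells pre-induced 24 h with 10 ng/ml doxycycline for eGFP-delta133p53alpha, plated dox-free and exposed 24 h at 37C to titrated compounds. Fixed, Hoechst-stained; gated GFP peak intensity by laser scanning cytometry, normalized to DMSO (0%) and 57.5 uM 5-azacytidine (100%).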

[2] = biological target: Aldehyde dehydrogenase, mitochondrial (Homo sapiens) (UniProt P05091); test: qHTS for Inhibitors of the Aldehyde Dehydrogenase Family (ALDH2) Primary screen (AID 2061308);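 also: plate controls were vehicle for no effect and reference inhibitor for full effect; nearly all actives have a fitted effect of over 55% in size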
[3] = biological target: Aldehyde dehydrogenase, mitochondrial (Homo sapiens) (UniProt P05091); test: qHTS for Inhibitors of the Aldehyde Dehydrogenase Family (ALDH2) Confirmatory screens (AID 2061303; active = well fitted inhibition curve with a large enough effect; title and protocol of this record describe different tests; also: % is scaled to controls: 0 for no effect and ±100 for the full control effect; nearly all actives have a fitted effect of over 45% in size)
[4] = qHTS for Inhibitors of the Aldehyde Dehydrogenase Family (ALDH1A2, ALDH1A3, ALDH2, ALDH3A1) (AID 2061307); also: nearly all actives have a fitted effect of over 50% in size
[5] = biological target: Retinaldehyde dehydrogenase 3 (Homo sapiens) (UniProt P47895); test: qHTS for Inhibitors of the Aldehyde Dehydrogenase Family (ALDH1A3) Confirmatory screens (AID 2061311); also: % is scaled to controls: 0 for no effect and ±100 for the full control effect; nearly all actives have a fitted effect of over 60% in size
[6] = biological target: Retinaldehyde dehydrogenase 3 (Homo sapiens) (UniProt P47895); test: qHTS for Inhibitors of the Aldehyde Dehydrogenase Family (ALDH1A3) Validation screen (AID 2061312); also: nearly all actives have a fitted effect of over 45% in size; also: potency is read from the fitted curve at half-maximal effect
[7] = biological target: Retinal dehydrogenase 2 (Homo sapiens) (UniProt O94788); test: qHTS for Inhibitors of the Aldehyde Dehydrogenase Family (ALDH1A2) Confirmation screens (AID 2061314); also: % is scaled to controls: 0 for no effect and ±100 for the full control effect; nearly all actives have a fitted effect of over 65% in size
[8] = biological target: Retinaldehyde dehydrogenase 3 (Homo sapiens) (UniProt P47895); test: qHTS for Inhibitors of the Aldehyde Dehydrogenase Family (ALDH1A3) Primary screen (AID 2061315);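 also: plate controls were DMSO vehicle for no effect and reference inhibitor for full effect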
[9] = biological target: Aldehyde dehydrogenase 1A1 (Homo sapiens) (UniProt P00352); test: qHTS for Inhibitors of the Aldehyde Dehydrogenase Family (ALDH1A1) Confirmatory screens (AID 2061316); also: nearly all actives have a fitted effect of over 65% in size; also: potency is read from the fitted curve at half-maximal effect
[10] = biological target: Aldehyde dehydrogenase, mitochondrial (Homo sapiens) (UniProt P05091); test: qHTS for Inhibitors of the Aldehyde Dehydrogenase Family (ALDH2) Validation screens (AID 2061302; active = well fitted inhibition curve with a large enough effect; title and protocol of this record describe different tests; also: potency is read from the fitted curve at half-maximal effect)
[11] = BET inhibitor-based combinations targeting novel dependencies in MECOM-rearranged (r) AML: MV-4-11 cell line (AID 2202233);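 also: plate controls were DMSO for no effect and blank wells for full effect; nearly all actives have a fitted effect of over 45% in size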
Procedure, shortened: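 Activity is given as area under the curve and as Z-AUC, mean-centred within each cell line. It comes from 11-point dose curves normalized to DMSO and empty wells. CellTiter-Glo luminescence was read after 48 hr drug exposure of 500 cells/well.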

[12] = BET inhibitor-based combinations targeting novel dependencies in MECOM-rearranged (r) AML: AML-194 cell line (AID 2202237;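 also: plate controls were vehicle wells for no effect and wells without cells for full effect; nearly all actives have a fitted effect of over 40% in size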)
Procedure, shortened: (§1)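 Cells were plated at 500 per well and exposed to an 11-point dose series of each drug for 48 hr. Viability was measured by CellTiter-Glo luminescence, normalized to DMSO and empty-well controls, and summarized as AUC and per-cell-line Z-AUC.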

[13] = BET inhibitor-based combinations targeting novel dependencies in MECOM-rearranged (r) AML: SET-2 cell line (AID 2202231); conditions: SET-2 AML cells viability, CellTiter-Glo luminescence, 48 h; viability: hits give low values, series mostly up to about 46 µM;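 also: plate controls were DMSO treated cells for no effect and wells without cells for full effect; nearly all actives have a fitted effect of over 35% in size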
Procedure, shortened: as §1

[14] = BET inhibitor-based combinations targeting novel dependencies in MECOM-rearranged (r) AML: OCI-AML3 cell line (AID 2202232); conditions: Potency: OCI-AML3 viability;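 also: series mostly up to about 46 µM; plate controls were DMSO vehicle wells for no effect and wells without cells for full effect; nearly all actives have a fitted effect of over 35% in size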
Procedure, shortened: as §1

[15] = BET inhibitor-based combinations targeting novel dependencies in MECOM-rearranged (r) AML: AML-191 cell line (AID 2202236;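 also: plate controls were vehicle wells for no effect and wells without cells for full effect; nearly all actives have a fitted effect of over 35% in size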)
Procedure, shortened: as §1

CC1CCCC(O)CCC/C=C/c2cc(O)cc(O)c2C(=O)O1 (stereo not drawn)
inactive: activation [1] 28.2% | Potency [2]

Cc1[nH]c2ccc(Cl)cc2c1CCN(C)C
active: Potency [6] 10 µM
inactive: activation [1] -3.82% | Potency [3] | Potency [4] | Potency [5] | Potency [7] | Potency [8]

CC(=O)OC12C(O)C(C)C3(O)C4C=C(C)C(=O)C4CC(CO)=CC3C1C2(C)C (stereo not drawn)
inactive: activation [1] -3.05% | Potency [2]

N#C[C@@H](O[C@@H]1O[C@H](CO[C@@H]2O[C@H](CO)[C@@H](O)[C@H](O)[C@H]2O)[C@@H](O)[C@H](O)[C@H]1O)c1ccccc1
inactive: activation [1] -19.6% | Potency [2]

CC(=O)O[C@H]1CC[C@@]2(CI)C(=CC[C@@H]3[C@@H]2CC[C@]2(C)C(=O)CC[C@@H]32)C1
active: Potency [9] 10.1 µM
inactive: activation [1] 13.7% | Potency [4]

COc1cc2c(cc1O)C1(C)CCC(O)C(C)(C)C1CC2=O (stereo not drawn)
inactive: activation [1] -4.58% | Potency [2]

COc1ccc(CC2C(=O)NC(C)C(=O)N(C)C3Cc4ccc(cc4)Oc4cc(ccc4OC4OC(CO)C(O)C(O)C4O)CC(C(=O)NC(C)C(=O)NC(CCC(=O)O)C(=O)N2C)N(C)C3=O)cc1 (stereo not drawn)
inactive: activation [1] 5.36% | Potency [2]

CN(C(=O)CN1C(=O)COc2cc(Cl)c(Cl)cc21)[C@@H](CN1CCCC1)c1ccc(-c2cccc(C(N)=O)c2)cc1
active: Potency [1] 21.3 µM
inactive: Potency [2]

c1ccc(C2(c3ccccc3)OC[C@@H]([C@H]3CCCCN3)O2)cc1
inactive: activation [1] 2.86% | Potency [2] | Potency [6] | Potency [8]

CC(=O)c1c(O)c(C)c(O)c(Cc2c(O)c3c(c(C(=O)/C=C/c4ccccc4)c2O)OC(C)(C)C=C3)c1O
inactive: activation [1] -54.1% | Potency [11] | Potency [12]
active: Potency [10] 8.91 µM

CCc1[nH]c2ccc(OC)cc2c1CCN(C)C
inactive: activation [1] 8.59% | Potency [3] | Potency [2] | Potency [5]

COc1ccc2c(C(=O)c3ccc(Cl)cc3)c(C)n(CC(=O)O)c2c1
inactive: activation [1] -36.8% | Potency [4] | Potency [2] | Potency [5] | Potency [7] | Potency [8] | Potency [9]

NNC(=O)c1nn(Cc2ccc(Cl)cc2Cl)c2ccccc12
inactive: activation [1] 17% | Potency [3] | Potency [2] | Potency [8]
active: Potency [4] 8.91 µM

CO[C@@H]1[C@H](O)[C@@H](O[C@@H]2C[C@H]3CC[C@@H]4C(CC[C@]5(C)[C@@H](C6=CC(=O)OC6)CC[C@]45O)[C@@]3(C)[C@H](O)C2)O[C@H](C)[C@@H]1O (stereo partly drawn)
inactive: Potency [3] | Potency [4] | Potency [2] | Potency [5] | Potency [7] | Potency [8] | Potency [9]
active: Potency [1] 1.04 µM

CN=C(NS(=O)(=O)c1ccc(Cl)cc1)N1C[C@H](c2ccccc2)C(c2ccc(Cl)cc2)=N1
inactive: activation [1] 1.91% | Potency [2] | Potency [6] | Potency [8]

C=CCN1CC[C@]23c4c5ccc(O)c4O[C@H]2[C@@H](O)CC[C@@]3(O)[C@H]1C5
inactive: activation [1] 4.33% | Potency [2]

COC(=O)[C@]12CCCC(C)(C)C1CCc1cc(C(C)C)c(O)c(O)c12 (stereo partly drawn)
inactive: activation [1] -23.7% | Potency [2]

O=P1(N(CCCl)CCCl)NCCCO1 (stereo not drawn)
inactive: activation [1] -25.4% and -10.4% and -10.6% | Potency [10] | viability [13] 114% | Potency [14] | Potency [15]

O=C(N1CCCCC1Cc1ccccc1)n1cc(-c2ccc(-c3ccccc3)cc2)nn1 (stereo not drawn)
inactive: activation [1] 1.43% | Potency [2] | Potency [6] | Potency [8]

COc1ccc2c(c1)c(CCN(C)C)cn2S(=O)(=O)c1ccccc1
inactive: activation [1] 7.16% | Potency [3] | Potency [4] | Potency [2] | Potency [5] | Potency [6] | Potency [7] | Potency [8]

CCCN1CCO[C@H]2c3cc(O)ccc3OC[C@@H]21
inactive: activation [1] 4.46% | Potency [2]

CCC1NC(=O)C2C(Cl)C(Cl)CN2C(=O)C(CC)NC(=O)CC(c2ccccc2)NC(=O)C(CO)NC1=O (stereo not drawn)
inactive: activation [1] -6.87% | Potency [3] | Potency [2] | Potency [7] | Potency [8]

CCCCCn1cc(C(=O)Cc2ccccc2OC)c2ccccc21
inactive: activation [1] 3.34% | Potency [2] | Potency [6] | Potency [8]

C=CC(C)(C)c1[nH]c2c(CC=C(C)C)cc(CC=C(C)C)cc2c1C[C@@H]1NC(=O)[C@H](C)NC1=O
inactive: activation [1] 14.3% | Potency [2]

COc1ccc2[nH]c(-c3ccccc3)c(CCN(C)C)c2c1
inactive: activation [1] -11% | Potency [2] | Potency [6] | Potency [8]

Cc1c(N[C@@H](c2nnc(-c3ccc(C#N)cc3)o2)[C@H](C)O)ccc(C#N)c1Cl
inactive: activation [1] 21% | Potency [3] | Potency [2] | Potency [7] | Potency [8] | Potency [9]

C1=C(c2cnc[nH]2)c2ccsc2CC1
active: Potency [6] 5.62 µM
inactive: activation [1] -3.34% | Potency [2]

CC1(C)C(=O)N(c2ccc(C#N)c(C(F)(F)F)c2)C(=O)N1CCCCO
inactive: activation [1] -17.7% | Potency [2] | Potency [6] | Potency [8]

O=C1CN=C(c2cccc(Br)c2)c2oc3ccccc3c2N1
inactive: activation [1] -24.3% | Potency [2] | Potency [6] | Potency [8]
